Measurements reported in PubChem BioAssay (EPA / NIEHS).
Where “and” joins values, the source holds several entries; their conditions need not be identical. Identical values can stand only once. Inconclusive results are not listed. Calls of active or inactive are those of the source. How the source made its calls: active means hit-call score of the fitted dose curve at least 0.9, where 1 is the maximum; inconclusive means response in the unintended direction; inactive means score below 0.9.

target: chimpanzee Androgen Receptor (AR), AR (gene 747460) (UniProt O97775); test: NVS_NR_cAR: NovaScreen (NVS) Nuclear Receptor Binding Assay for chimpanzee Androgen Receptor (AR) (AID 2283346);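 further: a loss of bound radioligand signal versus DMSO counts as binding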
Sequence (O97775 whole entry, looked up): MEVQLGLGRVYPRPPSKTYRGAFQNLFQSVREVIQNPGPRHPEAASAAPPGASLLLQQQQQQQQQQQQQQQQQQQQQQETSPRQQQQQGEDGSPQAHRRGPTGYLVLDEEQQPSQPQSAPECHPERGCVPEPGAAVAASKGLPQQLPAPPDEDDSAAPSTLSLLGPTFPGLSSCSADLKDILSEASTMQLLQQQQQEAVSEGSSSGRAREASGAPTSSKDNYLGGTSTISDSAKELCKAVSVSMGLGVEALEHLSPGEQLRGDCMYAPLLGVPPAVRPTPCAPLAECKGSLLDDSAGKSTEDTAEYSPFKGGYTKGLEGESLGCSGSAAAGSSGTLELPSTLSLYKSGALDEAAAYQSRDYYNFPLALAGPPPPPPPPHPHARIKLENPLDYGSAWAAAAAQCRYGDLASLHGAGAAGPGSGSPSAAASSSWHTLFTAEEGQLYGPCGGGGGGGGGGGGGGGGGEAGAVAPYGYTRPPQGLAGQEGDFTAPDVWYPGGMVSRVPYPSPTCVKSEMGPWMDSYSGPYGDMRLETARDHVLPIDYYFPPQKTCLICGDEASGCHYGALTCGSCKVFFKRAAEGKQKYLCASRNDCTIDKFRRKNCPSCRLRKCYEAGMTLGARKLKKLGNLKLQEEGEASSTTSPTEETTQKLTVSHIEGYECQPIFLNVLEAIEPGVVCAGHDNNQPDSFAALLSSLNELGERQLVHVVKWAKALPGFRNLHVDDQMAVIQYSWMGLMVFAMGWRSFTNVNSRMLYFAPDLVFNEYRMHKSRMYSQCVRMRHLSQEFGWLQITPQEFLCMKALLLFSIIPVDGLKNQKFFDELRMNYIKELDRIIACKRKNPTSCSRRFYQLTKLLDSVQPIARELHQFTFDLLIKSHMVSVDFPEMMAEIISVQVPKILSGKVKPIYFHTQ
Experimental: NVS_NR_cAR is a biochemical, single-readout assay that uses extracted gene-proteins from Sf9/Sf21 in a cell-free assay. Measurements were taken 72 hours after chemical dosing in a 96-well plate.NVS_NR_cAR is one of one assay component(s) measured or calculated from the NVS_NR_cAR assay. It is designed to make measurements of radioligand binding, a form of binding reporter, as detected with scintillation counting signals by Lysate-based radiodetection technology.Data from the assay component NVS_NR_cAR was analyzed into 1 assay endpoint. This assay endpoint, NVS_NR_cAR, was analyzed in the positive analysis fitting direction relative to DMSO as the negative control and baseline of activity. Using a type of binding reporter, loss-of-signal activity can be used to understand changes in the binding as they relate to the gene AR. Furthermore, this assay endpoint can be referred to as a primary readout, because the performed assay has only produced 1 assay endpoint. To generalize the intended target to other relatable targets, this assay endpoint is annotated to the nuclear receptor intended target family, where the subfamily is steroidal.
Binding assays used specific radioligands (tritiated, iodinated) with non-radioactive competitive displacement ligands in agonist or antagonist protocols (as indicated) and various reference compounds and inhibitors to titrate specific binding to receptors and transporters. Most enzyme assays (CYPs, kinases, phosphatases, proteases, HDACs) used recombinant protein and specific substrates (fluorescence mostly, some colorimetric and radioactive) and inhibitors, followed by a biochemical separation of substrate and product. All assays for the biochemical HTS were initially run in duplicate at a single concentration (10 uM for CYP450 assays and 25 uM for all others). […] Each assay was run with positive and negative controls, and concurrent controls on every plate. The follow-up (secondary) screen tested active chemical-pairs in concentration series, as well as a few additional assays not tested in the primary screen, some selected negative inactives, and several cases re-run in the concentration series for confirmatory purposes.

outcome, inactive:
CN(C)c1ccc(N=Nc2ccccc2C(=O)O)cc1
C#CC1(O)CC[C@H]2[C@@H]3CCC4=CCCC[C@@H]4[C@H]3CC[C@@]21C (stereo not given in full)
OC1CCCCCCCCCCC1
c1ccc2c(c1)ccc1cc3c(ccc4ccccc43)cc12
CCCOC(=O)CCCCC(=O)OCCC

AC50, active:
Oc1ccc(Cl)cc1Cc1cc(Cl)ccc1O 16.2 µM
CCN(CCC#N)c1ccc(N=Nc2c(Cl)cc([N+](=O)[O-])cc2Cl)cc1 16.1 µM
COC(=O)c1c(C)cc(O)c(C)c1O 13.6 µM
CCCCC/C=C\C/C=C\CCCCCCCC(=O)OC 4.2 µM and 11.5 µM
Cc1ccc(N/N=c2\c(=O)cc/c(=N/Nc3ccc(S(=O)(=O)O)cc3)c2=O)c(C)c1 25 µM
